A number with no mark means an inactive call. Activity calls are given as the source filed them. Calls follow the shape of the dose curve; as a rule, active = well fitted curve in the direction sought with a large enough effect; inconclusive = small, poorly fitted or top-dose-only effect, or another doubt; inactive = no such curve, though single readings can be large; an effect the other way counts as inactive or inconclusive.
molecular target: Alpha-galactosidase (Coffea arabica) (UniProt Q42656); assay: Counterscreen for Glucocerebrosidase Inhibitors: qHTS Assay for Coffee Bean alpha-Galactosidase at pH 4.5 (AID 957); details: purified coffee bean alpha-galactosidase, fluorogenic substrate; series mostly up to 76.9 µM; activity change, negative = inhibition: at the top concentration;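 also: plate controls were enzyme alone for no effect and no enzyme for full effect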
Sequence (Q42656 whole entry, looked up): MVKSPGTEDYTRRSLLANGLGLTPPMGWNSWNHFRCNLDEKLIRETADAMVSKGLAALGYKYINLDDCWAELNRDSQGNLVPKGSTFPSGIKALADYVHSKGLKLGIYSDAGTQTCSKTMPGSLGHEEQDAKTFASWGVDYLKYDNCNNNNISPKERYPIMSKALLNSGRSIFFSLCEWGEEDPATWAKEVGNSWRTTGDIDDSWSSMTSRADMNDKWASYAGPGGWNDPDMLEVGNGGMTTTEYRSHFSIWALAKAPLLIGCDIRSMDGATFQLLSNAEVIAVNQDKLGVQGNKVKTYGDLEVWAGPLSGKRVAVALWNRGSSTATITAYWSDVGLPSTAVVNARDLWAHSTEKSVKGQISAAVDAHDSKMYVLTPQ
In short: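 Fluorogenic qHTS at pH 4.5 (citrate buffer with Tween-20): 2 nM enzyme, 80 uM 4-MU-alpha-galactoside substrate, compound titrated 0.7 nM to 77 uM, 20 min room temperature. Glycine/NaOH stop; 4-MU read Ex 365/Em 440; Hill-equation AC50 against no-enzyme and enzyme controls.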

Structure (SMILES)	activity change, negative = inhibition [%]	outcome
N#C[C@@H](Cc1ccc(O)c(O)c1)C(=O)N1CCc2ccccc21	-3.98	
COc1ccc(CCN(C)CCC[C@@](C#N)(c2ccc(OC)c(OC)c2)C(C)C)cc1OC	-0.704	
O=[N+]([O-])c1ccc(CSc2ncnc3c2ncn3[C@@H]2O[C@@H](CO)[C@@H](O)[C@H]2O)cc1	-0.457	
Cc1cccc(C)c1OC[C@@H](N)C(C)C	-3.24	
CC(=O)/C(C)=N\O	-1.53	
CCCCCCCCCCCCCCCC(=O)O[C@H](CC(=O)O)C[N+](C)(C)C	-0.397	
Cc1ccccc1N1CCN(S(=O)(=O)C[C@@]23CC[C@H](C[C@H]2NC(=O)[C@@H](N)CCS(C)(=O)=O)C3(C)C)CC1	2.63	
CC(C)NC[C@H](O)c1ccc(NS(C)(=O)=O)cc1	-1.13	
CN1Cc2c(N)cccc2[C@H](c2ccccc2)C1	-2.16	
NC[C@@H]1O[C@@H](O[C@H]2[C@@H](O)[C@H](O[C@@H]3[C@H](O)[C@H](N)C[C@H](N)[C@H]3O[C@@H]3O[C@@H](CO)[C@H](O)[C@H](O)[C@@H]3N)O[C@H]2CO)[C@H](N)[C@H](O)[C@@H]1O	-1.06	
CCN(CC)CCC[C@H](C)Nc1ccnc2cc(Cl)ccc12	-0.139	
C[C@@H]1CCN=C(N)S1	-1.24	
CC#CCOC(=O)c1c(C)nc2sc3c(c2c1N)CC[C@@H](O)C3	0.534	
C[C@@H]1COc2c(N3CCN(C)CC3)c(F)cc3c(=O)c(C(=O)O)cn1c23	-0.198	
O=C(O)C[C@@H]1CCCc2ccccc2[C@H]1O	1.85	
OCCN1CCN(CC/C=C2\c3ccccc3Sc3ccc(C(F)(F)F)cc32)CC1	-0.83	
CC[C@H](C)C(=O)O[C@H]1CCC=C2C=C[C@H](C)[C@H](CC[C@@H]3C[C@H](O)CC(=O)O3)[C@H]21	-1.81	
N[C@]1(C(=O)O)CCc2cc(C(=O)O)ccc21	0.409	
CN1[C@@H]2CC[C@H]1CC(OC(=O)[C@@H](CO)c1ccccc1)C2 (stereo not given in full)		inactive
CCCCCCCCCCCCCCCCCC(=O)NC[C@@H](COP(=O)([O-])OCC[N+](C)(C)C)OCC	-3.16	

Structure (SMILES)	activity change, negative = inhibition [%]	outcome
N[C@H](C(=O)O)[C@@H]1C[C@@H]1C(=O)O	-0.713	
COc1cccc(OC)c1OCCNC[C@@H]1CSc2ccccc2O1	-3.04	
N=c1ccn2c(n1)O[C@@H]1[C@@H](O)[C@H](CO)O[C@H]12	-3.58	
CO/N=C(\C(=O)N[C@@H]1C(=O)N2C(C(=O)O)=C(CSc3nc(=O)c(O)nn3C)CS[C@@H]12)c1csc(N)n1	5.14	
C=C/C(C)=C/[C@]1(C)SC(=O)C(C)=C1O	3.45	
CNC(=O)[C@@H]1O[C@@H](n2cnc3c(NCc4cccc(I)c4)ncnc32)[C@H](O)[C@@H]1O	-1.11	
C#C[C@]1(O)CC[C@H]2[C@H]3CCC4=Cc5oncc5C[C@]4(C)[C@@H]3CC[C@]21C	-4.77	
CCCCCCCCCCCCCCC/C=C\[C@H](O)[C@@H](NC(=O)CCCCCCCCCCCCC)OC (tested in a mixture with another compound)	-3.02	
Nc1c2c(nc3ccccc13)CCC[C@H]2O	-0.304	
C=C[C@@]1(C)CC(=O)[C@@]2(O)[C@@]3(C)[C@H](O)CCC(C)(C)[C@@H]3[C@H](O)[C@H](OC(C)=O)[C@]2(C)O1	-1.1	
CN1CCN([C@@H]2Cc3ccccc3Sc3ccc(Cl)cc32)CC1	-7.21	
N[C@H](CCCP(=O)(O)O)C(=O)O	-1.15	
NC(=S)NCCC[C@@H](N)C(=O)O	3.04	
O=C(O)CCCC[C@H]1CCSS1	-2.6	
CCN1CCC[C@@H]1CNC(=O)c1c(O)c(Cl)cc(Cl)c1OC	-0.0171	
CCN1CCC[C@@H]1CNC(=O)c1cc(S(N)(=O)=O)ccc1OC	2.27	
NCCCCNS(=O)(=O)c1cccc2c(Cl)cccc12	-4.69	
OC[C@@H]1O[C@@H](n2cnc3c(NC4CCCCC4)ncnc32)[C@@H](O)[C@H]1O	-3.65	
CO/N=C(\C(=O)N[C@@H]1C(=O)N2C(C(=O)O)=C(COC(C)=O)CS[C@@H]12)c1csc(N)n1	1.34	
O=C(O)CCC(=O)N1CCC[C@H]1C(=O)O	-1.15	

molecular target: Alpha-galactosidase (Coffea arabica) (UniProt Q42656); assay: Counterscreen for Glucocerebrosidase Inhibitors: qHTS Assay for Coffee Bean alpha-Galactosidase at pH 5.9 (AID 998); details: coffee bean alpha-galactosidase enzyme assay; series mostly up to 76.9 µM; activity, negative = inhibition: at the top concentration;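 also: plate controls were uninhibited enzyme for no effect and no-enzyme basal signal for full effect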
In short: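 Fluorogenic 4-MU substrate hydrolysis, 80 uM substrate and 2 nM coffee bean alpha-galactosidase, pH 5.9 citrate buffer, 20 min at room temperature, then NaOH/glycine stop. Titration 0.7 nM–77 uM, normalized to no-enzyme and enzyme controls, AC50 via Hill equation.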

Structure (SMILES)	activity, negative = inhibition [%]	outcome
N#C[C@@H](Cc1ccc(O)c(O)c1)C(=O)N1CCc2ccccc21	-5.19	
COc1ccc(CCN(C)CCC[C@@](C#N)(c2ccc(OC)c(OC)c2)C(C)C)cc1OC	-1.36	
O=[N+]([O-])c1ccc(CSc2ncnc3c2ncn3[C@@H]2O[C@@H](CO)[C@@H](O)[C@H]2O)cc1	3.48	
Cc1cccc(C)c1OC[C@@H](N)C(C)C	-1.36	
CC(=O)/C(C)=N\O	-0.805	
CCCCCCCCCCCCCCCC(=O)O[C@H](CC(=O)O)C[N+](C)(C)C	-0.58	
Cc1ccccc1N1CCN(S(=O)(=O)C[C@@]23CC[C@H](C[C@H]2NC(=O)[C@@H](N)CCS(C)(=O)=O)C3(C)C)CC1	-1.7	
CC(C)NC[C@H](O)c1ccc(NS(C)(=O)=O)cc1	-0.126	
CN1Cc2c(N)cccc2[C@H](c2ccccc2)C1	-2.68	
NC[C@@H]1O[C@@H](O[C@H]2[C@@H](O)[C@H](O[C@@H]3[C@H](O)[C@H](N)C[C@H](N)[C@H]3O[C@@H]3O[C@@H](CO)[C@H](O)[C@H](O)[C@@H]3N)O[C@H]2CO)[C@H](N)[C@H](O)[C@@H]1O	-1.39	
CCN(CC)CCC[C@H](C)Nc1ccnc2cc(Cl)ccc12	1.2	
C[C@@H]1CCN=C(N)S1	-3.33	
CC#CCOC(=O)c1c(C)nc2sc3c(c2c1N)CC[C@@H](O)C3	-1.69	
C[C@@H]1COc2c(N3CCN(C)CC3)c(F)cc3c(=O)c(C(=O)O)cn1c23	-0.165	
O=C(O)C[C@@H]1CCCc2ccccc2[C@H]1O	1.49	
OCCN1CCN(CC/C=C2\c3ccccc3Sc3ccc(C(F)(F)F)cc32)CC1	-3.09	
CC[C@H](C)C(=O)O[C@H]1CCC=C2C=C[C@H](C)[C@H](CC[C@@H]3C[C@H](O)CC(=O)O3)[C@H]21	-1.14	
N[C@]1(C(=O)O)CCc2cc(C(=O)O)ccc21	0.0687	
CN1[C@@H]2CC[C@H]1CC(OC(=O)[C@@H](CO)c1ccccc1)C2 (stereo not given in full)		inactive
CCCCCCCCCCCCCCCCCC(=O)NC[C@@H](COP(=O)([O-])OCC[N+](C)(C)C)OCC	3.54	

Structure (SMILES)	activity, negative = inhibition [%]	outcome
N[C@H](C(=O)O)[C@@H]1C[C@@H]1C(=O)O	1.78	
COc1cccc(OC)c1OCCNC[C@@H]1CSc2ccccc2O1	-2.31	
N=c1ccn2c(n1)O[C@@H]1[C@@H](O)[C@H](CO)O[C@H]12	0.942	
CO/N=C(\C(=O)N[C@@H]1C(=O)N2C(C(=O)O)=C(CSc3nc(=O)c(O)nn3C)CS[C@@H]12)c1csc(N)n1	-1.28	
C=C/C(C)=C/[C@]1(C)SC(=O)C(C)=C1O	2.72	
CNC(=O)[C@@H]1O[C@@H](n2cnc3c(NCc4cccc(I)c4)ncnc32)[C@H](O)[C@@H]1O	-0.303	
C#C[C@]1(O)CC[C@H]2[C@H]3CCC4=Cc5oncc5C[C@]4(C)[C@@H]3CC[C@]21C	-4.25	
CCCCCCCCCCCCCCC/C=C\[C@H](O)[C@@H](NC(=O)CCCCCCCCCCCCC)OC (tested in a mixture with another compound)	-0.383	
Nc1c2c(nc3ccccc13)CCC[C@H]2O	-0.875	
C=C[C@@]1(C)CC(=O)[C@@]2(O)[C@@]3(C)[C@H](O)CCC(C)(C)[C@@H]3[C@H](O)[C@H](OC(C)=O)[C@]2(C)O1	-2.12	
CN1CCN([C@@H]2Cc3ccccc3Sc3ccc(Cl)cc32)CC1	-3.82	
N[C@H](CCCP(=O)(O)O)C(=O)O	-0.069	
NC(=S)NCCC[C@@H](N)C(=O)O	0.766	
O=C(O)CCCC[C@H]1CCSS1	-2.03	
CCN1CCC[C@@H]1CNC(=O)c1c(O)c(Cl)cc(Cl)c1OC	0.588	
CCN1CCC[C@@H]1CNC(=O)c1cc(S(N)(=O)=O)ccc1OC	-1.04	
NCCCCNS(=O)(=O)c1cccc2c(Cl)cccc12	-2.3	
OC[C@@H]1O[C@@H](n2cnc3c(NC4CCCCC4)ncnc32)[C@@H](O)[C@H]1O	-0.508	
CO/N=C(\C(=O)N[C@@H]1C(=O)N2C(C(=O)O)=C(COC(C)=O)CS[C@@H]12)c1csc(N)n1	2.28	
O=C(O)CCC(=O)N1CCC[C@H]1C(=O)O	1.78	

— PubChem BioAssay (NCATS)
